A selection: hits, their analogues and other compounds. The true share with any hit is near 2.8%.
MITF TRPM1 inh: inhibitors of MITF-dependent TRPM1 promoter reporter, primary screen, cell-based, SK-MEL-5, single point, luciferase; SK-MEL-5 TRPM1 promoter luciferase, 24 h; inhibition, % at 12.5 µM; hit rate 0.83% among 330,000;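 active = mean inhibition across replicates of 60% or more, whatever share of single replicates reaches that level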
CF NFkB inh: inhibitors of PAF-induced NF-kB signaling, primary screen, cell-based, GFP fluorescence, uHTS. KKLEB NF-kB-GFP reporter, GFP fluorescence overnight. inhibition, % at 5 µM. hit rate 0.86% among 360,000;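 active = at least 50% inhibition at 5 µM, scaled per plate between neutral and stimulator controls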;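 also: PAF is a Pseudomonas aeruginosa culture filtrate used as stimulus; plate controls were PAF-stimulated DMSO wells for no effect and unstimulated DMSO wells for full effect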
Shn3 3UTR inh: reduction of Shn3 3'UTR firefly luciferase signal, primary screen, Schnurri-3 inhibitor project, cell-based, Clone20 osteoblasts, set 2. Clone20 osteoblast Shn3 3'UTR firefly luciferase, 24 h. inhibition, % at 12.5 µM. hit rate 0.52% among 360,000. AID 588674, 2011;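 active = mean inhibition of at least 75% with every replicate also reaching 75%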;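 also: 0% = median of neutral control wells and 100% = pilot-screen positive control compound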
Peg3 prom inh-1: Peg3 promoter-driven luciferase inhibitors, primary screen, cell-based, HeLa, luciferase luminescence; HeLa PEG-Prom luciferase reporter, overnight; AID 588405, 2011; hit rate 1.7% among 360,000; inhibition, % at 20 µM;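 active = inhibition of at least 50% at 20 µM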
KKLEB tox: cytotoxicity in KKLEB CF airway cells, primary screen, cytotoxicity control for CF NF-kB inhibitor project, cell-based, uHTS, fluorescence assay plates; KKLEB CF airway cells viability, ATPlite luminescence, overnight; active compounds read low; cells stimulated with P. aeruginosa culture filtrate; activity change (cytotoxicity), % at 5 µM; hit rate 0.36% among 360,000; AID 602141, 2011;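 active = corrected activity change at or below -50% at 5 µM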
HIF-2a inh: HIF-2a reporter inhibitors, primary screen, luminescence, 786-0 RCC cells; 786-0 RCC cells HIF-2a reporter, luciferase luminescence, overnight; inhibition, % at 18.8 µM; hit rate 0.72% among 360,000;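 active = inhibition of the luminescence signal of 40% or more relative to plate controls, in a single-dose primary screen at 18.75 µM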
Peg3 prom inh-2: Peg3 promoter reporter inhibitors, retest, confirmation, cell-based, HeLa, luciferase reporter, single concentration; inhibition, % at 20 µM; HeLa PEG-Prom luciferase reporter, luminescence, overnight; hit rate 84% among 1,300; shares compounds with Peg3 prom inh-1;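 active = at 20 µM dose, 40% or more inhibition averaged across four replicates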
CF NFkB inh conf: inhibitors of PAF-induced NF-kB signaling, retest, confirmation, cell-based, GFP fluorescence, single concentration. hit rate 64% among 1,300. shares compounds with CF NFkB inh. inhibition, % at 5 µM. KKLEB CF airway cells, overnight; in the data active = inhibition above about 40%;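 also: stimulus PAF is a Pseudomonas aeruginosa filtrate and not platelet activating factor; plate controls were DMSO wells with stimulus for no effect and unstimulated DMSO wells for full effect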
Mdm2 MdmX conf: retested Mdm2-MdmX interaction blockers, confirmation, cell-based, luminescence, single concentration, set 2; hit rate 99% among 740; AID 504601, 2011; inhibition, % at 8 µM; shares compounds with HIF-2a inh; SaOS-2 split-luciferase Mdm2/MdmX complementation;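 active = mean inhibition of the luminescence signal across two replicates at or above 26 percent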
Target sequence (O15151 whole entry, looked up): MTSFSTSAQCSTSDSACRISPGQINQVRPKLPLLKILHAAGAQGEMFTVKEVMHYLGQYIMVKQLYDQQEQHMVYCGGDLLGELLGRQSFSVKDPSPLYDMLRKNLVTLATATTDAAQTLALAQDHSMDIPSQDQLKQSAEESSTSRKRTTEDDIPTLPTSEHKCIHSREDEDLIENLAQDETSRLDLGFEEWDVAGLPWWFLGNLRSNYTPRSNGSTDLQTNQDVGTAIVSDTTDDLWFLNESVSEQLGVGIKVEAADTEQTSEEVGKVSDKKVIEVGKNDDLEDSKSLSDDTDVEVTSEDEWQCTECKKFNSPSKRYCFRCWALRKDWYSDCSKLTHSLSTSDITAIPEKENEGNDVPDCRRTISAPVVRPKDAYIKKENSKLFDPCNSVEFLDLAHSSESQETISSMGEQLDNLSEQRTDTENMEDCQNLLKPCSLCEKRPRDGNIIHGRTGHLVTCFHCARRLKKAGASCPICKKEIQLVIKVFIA
Target sequence (Q00987 whole entry, looked up): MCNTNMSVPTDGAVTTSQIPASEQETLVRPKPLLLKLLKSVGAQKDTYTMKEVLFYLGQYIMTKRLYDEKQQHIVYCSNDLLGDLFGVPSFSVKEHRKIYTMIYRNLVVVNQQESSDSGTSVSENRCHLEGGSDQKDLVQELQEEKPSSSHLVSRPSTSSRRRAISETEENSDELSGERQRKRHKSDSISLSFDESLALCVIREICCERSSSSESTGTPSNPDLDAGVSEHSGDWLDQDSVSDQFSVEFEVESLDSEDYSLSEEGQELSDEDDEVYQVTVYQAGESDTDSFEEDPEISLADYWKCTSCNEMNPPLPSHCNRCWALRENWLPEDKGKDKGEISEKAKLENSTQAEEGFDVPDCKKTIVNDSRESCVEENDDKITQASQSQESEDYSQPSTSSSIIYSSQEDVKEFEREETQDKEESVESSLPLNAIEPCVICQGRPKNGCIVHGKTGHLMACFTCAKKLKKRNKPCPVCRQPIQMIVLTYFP
HIF-2a inh conf: HIF-2a reporter inhibitor retest, confirmation, luminescence, 786-0 RCC cells; shares compounds with HIF-2a inh; HIF-2a luciferase reporter luminescence, overnight; inhibition, % at 18.8 µM; hit rate 56% among 1,800;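 active = mean inhibition across four replicates of at least 40 percent at the single tested concentration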
HIF-1a counter: HIF-1a luciferase reporter signal reduction – MiaPaCa-2 cells, single concentration, counter-screen for HIF-2a inhibitor project, confirmation. shares compounds with HIF-2a inh. MiaPaCa-2 HIF-1a luciferase reporter, desferoxamine, overnight. inhibition, % at 18.8 µM. hit rate 72% among 1,800;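 active = mean inhibition of the reporter signal across four replicates at the single tested dose of 50% or more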
Numbers without * were called inactive; ? = inconclusive; . = no result shown.

SMILES	MITF TRPM1 inh	CF NFkB inh	Shn3 3UTR inh	Peg3 prom inh-1	KKLEB tox	HIF-2a inh	Peg3 prom inh-2	HIF-2a inh conf	HIF-1a counter	others
Cc1csc(NC(=O)c2ccc(N3CCCC3=O)cc2)n1	43	20	39	64*	1	33	46*	.	.
O=C(CCl)Nc1cccc(-c2cnc3ccccc3n2)c1	73*	88*	-262	79*	-64*	-27	92*	.	.	Mdm2 MdmX conf=102*
COc1nc(N)c(C#N)c(-c2ccc(N(C)CCC#N)cc2)c1C#N	10	59*	22	58*	2	21	66*	.	.	CF NFkB inh conf=75*
Cc1cc(C)cc(NS(=O)(=O)c2ccc3c(c2)c(=O)n(C)c(=O)n3C)c1	60	33	?	54*	5	50*	70*	41*	101*
O=C(NC1=C(NC2CCS(=O)(=O)C2)C(=O)c2ccccc2C1=O)c1ccccc1 (stereo not given)	0	79*	61	68*	-22	-42	49*	.	.	Mdm2 MdmX conf=93*
CC(NS(=O)(=O)c1cccc(Cl)c1)C(=O)N(C)C1CCN(C)CC1 (stereo not given)	-12	-9	1	-4	12	10	.	.	.
CC(C)(C)OC(=O)CC(S(=O)(=O)c1ccccc1)S(=O)(=O)c1ccccc1	.	86*	59	82*	-16	-80	97*	.	.	CF NFkB inh conf=25
COc1cccc(-c2nnc3n2N=C(C(C)(C)C)CS3)c1	?	94*	-3	98*	-24	27	75*	.	.	CF NFkB inh conf=98*;Mdm2 MdmX conf=103*
Cc1nc2sc(C(N)=O)c(N)c2c2c1CCCC2	19	70*	15	-28	7	10	.	.	.	CF NFkB inh conf=98*;Mdm2 MdmX conf=92*
COc1ccc(OCC(O)CN2CCC(CN3C(=O)c4cccc5cccc(c45)C3=O)CC2)cc1 (stereo not given)	-2	-17	7	12	-4	6	.	.	.
Cc1cccc(CNc2ncnc3ccc(-c4ccoc4)cc23)c1	1	70*	-6	50*	-3	6	41*	.	.	CF NFkB inh conf=87*
O=C(CNS(=O)(=O)c1ccccc1)N/N=C/c1ccccc1[N+](=O)[O-]	9	-4	5	7	-10	-8	.	.	.
Cc1cccc(NC(=O)c2nc[nH]c2C(=O)NCCCCCCNC(=O)c2[nH]cnc2C(=O)Nc2cccc(C)c2)c1	-7	-24	-9	45	2	5	.	.	.
Cc1nn2c(N3CCN(C4CCCC4)CC3)cc(C(C)(C)C)nc2c1-c1ccccc1	1	-11	-9	16	8	-4	.	.	.
CC(C)N=C(NS(=O)(=O)c1ccccc1)C(Cl)(Cl)Cl	79*	60*	45	38	-19	84*	.	57*	35	CF NFkB inh conf=45*
CN1CCN(c2cc(-c3cc(O)c4ncccc4c3)ccn2)CC1	50	-5	36	41	-12	17	.	.	.
COC(=O)Cn1cnc2c(oc3ccccc32)c1=O	5	-7	-21	-99	3	-132	.	.	.

Source: PubChem BioAssay (several laboratories)
